Values joined by “and” are separate entries in the source; they are usually repeats but may differ in a detail not shown here. Equal entries are not always repeated. This is part of a sample that, as a whole, favours compounds with a hit. Of some 83,000 tested, about 20% had one in any assay.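 Method: cells in 96-well plates; compound added at one concentration; 48 h incubation; percent growth measured; values under 10 scored active.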 Active and inactive are the calls of the source.
What follows are molecules tested on A549/ATCC NSCLC (assay: NCI-60 one-dose screen, 48 h (100 = growth as untreated, 0 = no growth, -100 = all killed)). Conditions: 10 µM unless noted.
For `Cc1ccc2c(n1)C(=O)C(Cl)=C(Nc1ccc(C#N)cc1)C2=O`, the growth was 106% (inactive). In the case of `CC(C)(O)c1cncc(-c2ccc3ncc(C#N)c(N4CCc5cc(F)c(Cl)cc54)c3c2)c1`, the growth is reported as 6.02% (active). `O=c1c2ccccc2cc2n1CCN=C2c1ccccc1` was tested, and the growth was 102% (inactive). For `O=C(CN1CCN(c2cc(=O)[nH]c3ccc(F)cc23)CC1)N(c1ccccc1)c1ccccc1`, the growth was 115% (inactive). With `CCc1cc(OC(=O)N2CCC(N3CCCCC3)CC2)ccc1Nc1cc(-c2ccc(-n3cccn3)cc2)[nH]n1` the growth was 53.8% (inactive). `CCCC/C(=C\c1ccc(O)c(O)c1)C(=O)NC(Cc1ccccc1)C(=O)C(=O)NCCc1ccc(OC)cc1` (stereo not given) was tested, and the growth was 103% (inactive). In the case of `CN(C)c1ccc(-c2cc(-c3c[nH]c4ccccc34)nc(N)c2C#N)cc1`, the growth is reported as 25.4% (inactive). With `COc1cc(C(=O)c2cc(C(C)=O)c3ccc(C)cn23)cc(OC)c1OC` the growth was 46.7% (inactive). With `CCOC(=O)c1ccccc1NC1=C(Cl)C(=O)c2nc(C)ccc2C1=O` the growth was 107% (inactive). For `CN(C)S(=O)(=O)c1ccc(-c2nc(C(Cl)Cl)nc3cc(-c4ccccc4)nn23)cc1`, the growth was 82.6% (inactive). With `CN1CCN(c2ccc(Nc3nc(NCCCNS(=O)(=O)c4ccc(Cl)cc4)c4sccc4n3)cc2)CC1` the growth was 21.9% (inactive). For `O=C1[C@@H]2Cc3c([nH]c4ccccc34)[C@H](c3ccc(Cl)cc3)N2C(=O)CN1C1CCN(Cc2ccccc2)CC1`, the growth was 38.8% (inactive). With `CN1CCN(CCNc2nc(-c3cccc(NS(=O)(=O)c4cccc5c(N(C)C)cccc45)c3)cs2)CC1` the growth was 69.6% (inactive). With `C#C[C@]1(O)CC[C@H]2[C@@H]3CC=C4c5sc(Nc6ncccc6C)nc5CC[C@]4(C)[C@H]3CC[C@@]21C` the growth was 21.8% (inactive). For `CC(=O)N(O)CCCCCNC(=O)CCC(=O)N(O)CCCCCNC(=O)CCC(=O)N(O)CCCCCN(CCCCCCCCCC[P+](c1ccccc1)(c1ccccc1)c1ccccc1)CCCCCCCCCC[P+](c1ccccc1)(c1ccccc1)c1ccccc1`, the growth was 9% (active). `O=C1Nc2ccccc2/C1=N\c1nnc(-c2ccccc2)o1` was tested, and the growth was 103% (inactive). In the case of `CCCCCCCCCC(=O)NC(C)(C)C(=O)N1CCC[C@H]1C(=O)N[C@@H](CC(C)C)C(=O)N[C@@](C)(CC)C(=O)N[C@@H](CCC(N)=O)C(=O)N[C@H](CCC(N)=O)C(=O)NC(C)(C)C(=O)NC(C)(C)C(=O)N[C@@H](CCC(N)=O)C(=O)N[C@H](CC(C)C)C(=O)N[C@H](CO)CC(C)C`, the growth is reported as -72% (active) and 49.1% (inactive). `Fc1cccc(Cl)c1/C=N/Nc1nc(N/N=C/c2c(F)cccc2Cl)nc(N2CCCCC2)n1` was tested, and the growth was 21.6% (inactive). `Cc1ccc(/C(N)=N/C(N)=N/c2nc3ccccc3s2)cc1` was tested, and the growth was 19.6% (inactive). For `CCc1cc2c(cc1Cl)nc1c(=O)[nH]c(=O)nc-1n2CCOCC(C)(C)C`, the growth was 75.5% (inactive). `Cc1csc(/N=C(N)/N=C(\N)c2cccc(Br)c2)n1` was tested, and the growth was 101% (inactive). `Brc1cccc(-c2cc(-c3cnc4c(c3)OCCO4)n[nH]2)c1` was tested, and the growth was 36.8% (inactive). `CN(C)CC(=O)Nc1nc(-c2cccc(NS(=O)(=O)c3cccc4c(N(C)C)cccc34)c2)cs1` was tested, and the growth was 80.1% (inactive). `O=C(/C=C/c1cc(Cl)ccc1Cl)Nc1ncc(Cc2ccc(Cl)cc2)s1` was tested, and the growth was 12.3% (inactive). With `Nc1ncc(-c2ccc3ncnc(NCc4ccccc4)c3c2)cn1` the growth was 41.3% (inactive). `Cc1ccc(-c2cc3nc(C(Cl)Cl)nc(-c4ccc(S(=O)(=O)N(C)C)cc4)n3n2)cc1` was tested, and the growth was 88.4% (inactive). For `CCN(CC)CCOc1ccc(C(=C(c2ccccc2)C2CCCC2)c2ccc(OCCN(CC)CC)cc2)cc1`, the growth was 37.4% (inactive). In the case of `COC(=O)c1cccc(NC2=C(Cl)C(=O)c3nc(C)ccc3C2=O)c1`, the growth is reported as 102% (inactive). `COc1cc(/C=N\NC(=O)c2ccc3nc(-c4ccc(Br)cc4)[nH]c3c2)cc(OC)c1OC` was tested, and the growth was 72.5% (inactive). In the case of `NC1=NC2(CCCC2)N(c2ccc(S(=O)(=O)Nc3nccs3)cc2)C(N)=N1`, the growth is reported as 104% (inactive). In the case of `N#C/C(=N\Nc1ccc(F)cc1)C(=O)Nc1cc(-c2ccccc2)nn1-c1ccccc1`, the growth is reported as 11% (inactive). For `Cc1ccc(S(=O)(=O)c2nc(-c3ccc(F)cc3)oc2S(C)(=O)=O)cc1`, the growth was 96.4% (inactive). With `CC(O)c1cccc(/C(N)=N/C(N)=N/c2nc3ccccc3s2)c1` (stereo not given) the growth was 82% (inactive). With `CCOc1cccc(/C(N)=N/C(N)=N/c2nc3ccccc3s2)c1` the growth was -20% (active). In the case of `O=C(CCl)Nc1ccc(NC(=O)c2cc(Cl)ccc2O)c(Cl)c1`, the growth is reported as 88.3% (inactive). In the case of `Clc1ccc(CSc2nnc(-c3ccc(Cl)cc3)n2-c2ccccc2)cc1`, the growth is reported as 80.3% (inactive). For `CC(C)(C)OC(=O)NCc1ccc(CNc2c([N+](=O)[O-])cnc3ccccc23)cc1`, the growth was 72.2% (inactive). For `NS(=O)(=O)c1ccc(Nc2nc(N/N=C/c3ccc4c(c3)OCO4)nc(Nc3ccccc3)n2)cc1`, the growth was 74.7% (inactive). `Cc1cc(=O)oc2cc(OCCCOc3ccc(/C=C/C(=O)Nc4ccc(Br)cc4)cc3)ccc12` was tested, and the growth was 92.2% (inactive). `CNC(=O)c1cc(N2CCc3cc(NC(=O)Nc4ccc(N5CCOCC5)c(C(F)(F)F)c4)ccc32)ccn1` was tested, and the growth was 43.7% (inactive).

— PubChem BioAssay (NCI)
